# Experimental data published in PubChem BioAssay (Tox21).
# Inconclusive results are not listed. Active and inactive are the calls of the source. Calls follow the shape of the dose curve; as a rule, active = well fitted inhibition curve with a large enough effect in the signal ratio in the repeat runs (not every such curve was filed as active); inconclusive = weak or mixed curves; inactive = flat fitted curve, though single readings scatter; the % refers to the signal ratio.
# Assay: qHTS assay to identify small molecule antagonists of the TGF-beta/Smad signaling pathway (AID 1346924)
# Settings: SBE-bla HEK293T, TGF-beta/Smad reporter, beta-lactamase ratio
# Description: U.S. Tox21 Program National Center for Advancing Translational Sciences [NCATS] NIH Chemical Genomics Center [NCGC] U.S. Environmental Protection Agency [EPA] National Institutes of Environmental Health Sciences [NIEHS] National Toxicology Program [NTP] U.S. Food and Drug Administration [FDA] Tox21 Assay Overview: Transforming growth factor beta (TGF-beta) superfamily consists of a large number of structurally related dimeric proteins that act as hormones or local mediators in regulating a wide range of biological functions. This superfamily includes TGF-betas themselves, the bone morphogenetic proteins (BMPs) and the activins. These ligands induce oligomerization of serine/threonine receptor kinases and phosphorylate the cytoplasmic signaling molecules of Smad protein family. CellSensor SBE-bla HEK 293T cell line (Life Technologies, Carlsbad, CA), responsive to TGF-beta was used to screen Tox21 10K compound library for identification of agonists/antagonists of the Smad signaling pathway. […]
# Tox21 Assay Protocol Summary: SBE-bla HEK 293T cells were dispensed at 4,000/well in 5 uL of assay medium into black wall/clear-bottom 1536-well plates using a Multidrop Combi (ThermoFisher Scientific, Waltham, MA) dispenser. […] Fluorescence intensity (405 nm excitation, 460 nm and 530 nm emissions) was measured using an Envision plate reader (PerkinElmer, Shelton, CT).
# Potency is read from the fitted curve at half-maximal effect.
row,Compound,Potency
1,CCCCCCCCCCCC[N+](C)(C)CCOc1ccccc1,50.9 µM (active)
